PubChem BioAssay AID1159580 (chemical genetic matrix, 2015)
The campaign covered roughly 5,500 compounds. About 2,000 (36%) were called active. Inconclusive results (about 18%) are left out. No stated cut-off is given here; in the data, active means normalized growth mostly below about 0.91 (no sharp cut-off); inconclusive means no clear call, values can overlap the other calls; inactive means mostly above about 0.92. The list shows a part of the results.

Assay: chemical genetic growth profiling, strain panel (AID 1159580);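 further: tested at 20 µM; growth read once vehicle control cultures reached saturation at 30 °C; 1 = growth at the plate median or of vehicle wells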
Details: growth OD

Measured: normalized growth

COc1ccc(-c2c(O)c3c(OC)c4c(cc3oc2=O)OC(C)(C)C=C4)cc1
inactive: S. cerevisiae deletion strains, locus YJL187C, strain SWE1, stronger effect = lower value 0.952 | S. cerevisiae deletion strains, locus YJR066W, strain TOR1, stronger effect = lower value 0.934 | S. cerevisiae deletion strains, locus YKL009W, strain mrt4, stronger effect = lower value 0.935 | S. cerevisiae deletion strains, locus YKL068W, stronger effect = lower value 0.969 | S. cerevisiae deletion strains, locus YKL085W, strain MDH1 (second series), stronger effect = lower value 0.97 | S. cerevisiae deletion strains, locus YKL085W, strain MDH1, stronger effect = lower value 0.97 | S. cerevisiae deletion strains, locus YKL160W, strain elf1, stronger effect = lower value 0.936 | S. cerevisiae deletion strains, locus YKR001C, strain vps1, stronger effect = lower value 0.97 | S. cerevisiae deletion strains, locus YKR026C, strain gcn3, stronger effect = lower value 0.947 | S. cerevisiae deletion strains, locus YKR091W, strain srl3, stronger effect = lower value 0.954 | S. cerevisiae deletion strains, locus YLL001W, strain dnm1, stronger effect = lower value 0.968 | S. cerevisiae deletion strains, locus YLL026W, stronger effect = lower value 0.959 | S. cerevisiae deletion strains, locus YLL041C, strain sdh2, stronger effect = lower value 0.942 | S. cerevisiae deletion strains, locus YLR027C, strain aat2, stronger effect = lower value 0.965 | S. cerevisiae deletion strains, locus YLR039C, strain RIC1, stronger effect = lower value 1.01 | S. cerevisiae deletion strains, locus YLR058C, strain SHM2, stronger effect = lower value 0.949 | S. cerevisiae deletion strains, locus YLR102C, strain apc9, stronger effect = lower value 0.958 | S. cerevisiae deletion strains, locus YLR113W, strain HOG1, stronger effect = lower value 0.907 | S. cerevisiae deletion strains, locus YLR221C, strain rsa3, stronger effect = lower value 0.962 | S. cerevisiae deletion strains, locus YLR258W, strain gsy2, stronger effect = lower value 0.962 | S. cerevisiae deletion strains, locus YLR262C, strain YPT6 (second series), stronger effect = lower value 0.885 | S. cerevisiae deletion strains, locus YLR262C, strain YPT6, stronger effect = lower value 0.987 | S. cerevisiae deletion strains, locus YLR268W, strain sec22, stronger effect = lower value 0.91 | S. cerevisiae deletion strains, locus YLR320W, strain mms22, stronger effect = lower value 0.921 | S. cerevisiae deletion strains, locus YLR330W, strain CHS5, stronger effect = lower value 0.96 | S. cerevisiae deletion strains, locus YLR342W, strain FKS1, stronger effect = lower value 0.939 | S. cerevisiae deletion strains, locus YLR357W, strain rsc2, stronger effect = lower value 1 | S. cerevisiae deletion strains, locus YLR370C, strain arc18, stronger effect = lower value 0.95 | S. cerevisiae deletion strains, locus YLR371W, strain rom2, stronger effect = lower value 0.98 | S. cerevisiae deletion strains, locus YLR384C, strain iki3, stronger effect = lower value 0.954 | S. cerevisiae deletion strains, locus YML016C, strain PPZ1, stronger effect = lower value 0.958 | S. cerevisiae deletion strains, locus YML120C, strain ndi1, stronger effect = lower value 0.964 | S. cerevisiae deletion strains, locus YML124C, strain tub3, stronger effect = lower value 0.96 | S. cerevisiae deletion strains, locus YMR058W, strain fet3, stronger effect = lower value 0.961 | S. cerevisiae deletion strains, locus YMR078C, strain ctf18, stronger effect = lower value 0.942 | S. cerevisiae deletion strains, locus YMR125W, strain sto1, stronger effect = lower value 0.971 | S. cerevisiae deletion strains, locus YMR129W, stronger effect = lower value 0.95 | S. cerevisiae deletion strains, locus YMR205C, strain PFK2, stronger effect = lower value 0.909 | S. cerevisiae deletion strains, locus YMR223W, strain ubp8, stronger effect = lower value 0.928 | S. cerevisiae deletion strains, locus YMR231W, strain pep5, stronger effect = lower value 0.95 | S. cerevisiae deletion strains, locus YMR307W, strain GAS1, stronger effect = lower value 1.1 | S. cerevisiae deletion strains, locus YNL067W, strain RPL9B, stronger effect = lower value 0.967 | S. cerevisiae deletion strains, locus YNL071W, strain lat1, stronger effect = lower value 0.922 | S. cerevisiae deletion strains, locus YNL128W, strain TEP1, stronger effect = lower value 0.997 | S. cerevisiae deletion strains, locus YNL183C, strain NPR1, stronger effect = lower value 0.911 | S. cerevisiae deletion strains, locus YNL209W, strain ssb2, stronger effect = lower value 0.959 | S. cerevisiae deletion strains, locus YNL233W, strain BNI4, stronger effect = lower value 0.965 | S. cerevisiae deletion strains, locus YNL248C, strain rpa49, stronger effect = lower value 0.967 | S. cerevisiae deletion strains, locus YNL250W, strain rad50, stronger effect = lower value 0.913 | S. cerevisiae deletion strains, locus YNL271C, strain bni1, stronger effect = lower value 1 | S. cerevisiae deletion strains, locus YNL298W, strain CLA4, stronger effect = lower value 0.962 | S. cerevisiae deletion strains, locus YNL322C, strain KRE1 (second series), stronger effect = lower value 0.961 | S. cerevisiae deletion strains, locus YNL322C, strain KRE1, stronger effect = lower value 0.949 | S. cerevisiae deletion strains, locus YNR049C, strain mso1, stronger effect = lower value 0.965 | S. cerevisiae deletion strains, locus YNR052C, strain pop2, stronger effect = lower value 0.946 | S. cerevisiae deletion strains, locus YOL012C, strain htz1 0.954 | S. cerevisiae deletion strains, locus YOR001W, strain rrp6, stronger effect = lower value 0.969 | S. cerevisiae deletion strains, locus YOR061W, strain CKA2, stronger effect = lower value 0.952 | S. cerevisiae deletion strains, locus YOR069W, strain VPS5, stronger effect = lower value 0.952 | S. cerevisiae deletion strains, locus YOR070C, strain gyp1, stronger effect = lower value 0.94 | S. cerevisiae deletion strains, locus YOR080W, strain dia2, stronger effect = lower value 0.971 | S. cerevisiae deletion strains, locus YOR083W, strain WHI5, stronger effect = lower value 0.953 | S. cerevisiae deletion strains, locus YOR106W, strain vam3, stronger effect = lower value 0.971 | S. cerevisiae deletion strains, locus YOR136W, strain idh2, stronger effect = lower value 0.959 | S. cerevisiae deletion strains, locus YOR144C, strain elg1, stronger effect = lower value 0.942 | S. cerevisiae deletion strains, locus YOR184W, strain ser1, stronger effect = lower value 0.971 | S. cerevisiae deletion strains, locus YOR231W, strain MKK1, stronger effect = lower value 0.969 | S. cerevisiae deletion strains, locus YOR265W, strain rbl2, stronger effect = lower value 0.937 | S. cerevisiae deletion strains, locus YOR270C, strain vph1, stronger effect = lower value 0.923 | S. cerevisiae deletion strains, locus YOR290C, strain snf2, stronger effect = lower value 0.938 | S. cerevisiae deletion strains, locus YPL051W, strain arl3, stronger effect = lower value 0.951 | S. cerevisiae deletion strains, locus YPL078C, strain atp4, stronger effect = lower value 0.967 | S. cerevisiae deletion strains, locus YPL106C, strain sse1, stronger effect = lower value 1.01 | S. cerevisiae deletion strains, locus YPL240C, strain hsp82, stronger effect = lower value 0.95 | S. cerevisiae deletion strains, locus YPL241C, strain CIN2, stronger effect = lower value 0.938 | S. cerevisiae deletion strains, locus YPL256C, strain CLN2, stronger effect = lower value 0.933 | S. cerevisiae deletion strains, locus YPR141C, strain kar3, stronger effect = lower value 0.958 | S. cerevisiae deletion strains, locus YPR167C, strain met16, stronger effect = lower value 0.94 | S. cerevisiae deletion strains, strain wtn01, stronger effect = lower value 0.958 | S. cerevisiae strains, strain wild type, stronger effect = lower value 0.993
active: S. cerevisiae deletion strains, locus YLR418C, strain cdc73, stronger effect = lower value 0.833 | S. cerevisiae deletion strains, locus YML032C, strain rad52, stronger effect = lower value 0.901 | S. cerevisiae deletion strains, locus YNL307C, strain MCK1, stronger effect = lower value 0.84 | S. cerevisiae deletion strains, locus YOL147C, strain pex11, stronger effect = lower value 0.928 | S. cerevisiae deletion strains, locus YOR316C, strain cot1, stronger effect = lower value 0.916 | S. cerevisiae deletion strains, locus YPR119W, strain clb2, stronger effect = lower value 0.928 | S. cerevisiae deletion strains, locus YPR163C, strain tif3, stronger effect = lower value 0.908
